From PubChem BioAssay (Tox21)
Inconclusive results are not listed. Where a call stands in place of a potency, no number is given. The source made the active and inactive calls. Calls come from the whole dose curve; as a rule, active = well fitted curve in the direction sought with a large enough effect in the repeat runs; inconclusive = weak or mixed curves; inactive = no such curve, though single readings can be large; an effect the other way counts as inactive or inconclusive.

Assay: A CellTox Green Cytotoxicity Assay to monitor cytotoxicity in HepG2 cells - 8 hour (AID 1224890); note: nearly all actives have a fitted effect of over 45% in size; note: potency is the fitted concentration of half-maximal effect
Details: CellTox Green fluorescence; series mostly up to 76.8 µM
Outline: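 Read-out is fluorescence of a cyanine dye excluded from live cells that stains DNA of dead HepG2 cells, with signal proportional to cytotoxicity. Plates were read at 0, 8, 16, 24, 32 and 40 h after compound addition.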

SMILES	Potency
c1cc2ccc3cccc4ccc(c1)c2c34	inactive
BrCC(Br)C1CCC(Br)C(Br)C1 (stereo not drawn)	inactive
Oc1ccc(Cl)c(Cl)c1Cl	inactive
CCOC(=O)[C@]1(c2ccccc2)Oc2ccccc2[C@@H]1N	inactive
O=C(N[C@H](c1ccccc1)[C@@H]1CN2CCC1CC2)c1c(Cl)ccc(C(F)(F)F)c1Cl	inactive
CCCCN=C=O	inactive
[CH3][Sn]([CH3])([Cl])[Cl]	inactive
CCOP(=O)(OCC)Oc1ccc([N+](=O)[O-])cc1	inactive
CC(C)O.CC(C)O.OCCN(CCO)CCO.OCCN(CCO)CCO.[Ti]	inactive
COc1nn(C(=O)NS(=O)(=O)c2ccccc2OC(F)(F)F)c(=O)n1C	39.9 µM (active)
CCOS(C)(=O)=O	inactive
Nc1nc(N)nc(N)n1	inactive
CCCCN(N=O)C(=N)N[N+](=O)[O-]	inactive
Cc1ccc(-c2c(Cl)nc(C#N)n2S(=O)(=O)N(C)C)cc1	inactive
Clc1cc(C(Cl)(Cl)Cl)cnc1Cl	inactive
CCCC(Cn1cncn1)c1ccc(Cl)cc1Cl (stereo not drawn)	inactive
O=Cc1ccc(Cl)cc1Cl	inactive
CCCCc1c(C)nc(NCC)nc1OS(=O)(=O)N(C)C	inactive

SMILES	Potency
CCCCOC(=O)c1ccccc1C(=O)OCc1ccccc1	inactive
CC1C(=O)C[C@]2(C(C)C)C[C@H]12 (stereo partly drawn)	inactive
O=S(=O)(O)C(F)(F)C(F)(F)C(F)(F)C(F)(F)F	inactive
CCOC(=O)CBr	inactive
CCn1cc[n+](C)c1	inactive
[O-][Cl+]O	inactive
O=C(O)c1ccccc1C(=O)Nc1cccc2ccccc12	inactive
C/C(=C\c1ccccc1)[N+](=O)[O-]	inactive
O=C(O)C1(c2ccc3c(c2)OC[C@H](Cc2ccc(-c4ccccc4)cc2)[C@H]3O)CCCC1	inactive
CCCCCCCCOC(=O)c1ccc(C(=O)OCCCCCCCC)c(C(=O)OCCCCCCCC)c1	inactive
CN1C[C@H](CNC(=O)OCc2ccccc2)C[C@@H]2c3cccc4c3c(cn4C)C[C@H]21	inactive
C=COC(C)=O	inactive
Clc1cccc2ccccc12	inactive
O=S(=O)(Cl)c1ccccc1	inactive
CC(C)(CCl)C(=O)Cl	inactive
CO/N=C(/C(=O)OC)c1ccccc1COc1ccccc1C	inactive
O=Cc1ccc2c(c1)OCO2	inactive

Assay: qHTS assay to identify small molecule antagonists of the estrogen receptor alpha (ER-alpha) signaling pathway using the BG1 cell line in the presence of 0.1 nM 17-beta-estradiol - cell viability counter screen (AID 1259241); note: nearly all actives have a fitted effect of over 40% in size
Details: VM7Luc4E2 (BG1) viability, CellTiter-Fluor protease, 22 h, 0.1 nM estradiol agonist added; series mostly up to 92.4 µM
Outline: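 In this screen, hormone-deprived VM7Luc4E2 cells were seeded at 4,000 per well, dosed with compound and 0.1 nM estradiol final, and incubated 22 hr at 37C and 5% CO2; fluorogenic live-cell protease signal reported viability.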

SMILES	Potency
BrCC(Br)C1CCC(Br)C(Br)C1 (stereo not drawn)	inactive
Oc1ccc(Cl)c(Cl)c1Cl	inactive
CCOC(=O)[C@]1(c2ccccc2)Oc2ccccc2[C@@H]1N	inactive
O=C(N[C@H](c1ccccc1)[C@@H]1CN2CCC1CC2)c1c(Cl)ccc(C(F)(F)F)c1Cl	inactive
CCCCN=C=O	inactive
[CH3][Sn]([CH3])([Cl])[Cl]	inactive
CCOP(=O)(OCC)Oc1ccc([N+](=O)[O-])cc1	inactive
CC(C)O.CC(C)O.OCCN(CCO)CCO.OCCN(CCO)CCO.[Ti]	inactive
COc1nn(C(=O)NS(=O)(=O)c2ccccc2OC(F)(F)F)c(=O)n1C	inactive
CCOS(C)(=O)=O	inactive
Nc1nc(N)nc(N)n1	inactive
CCCCN(N=O)C(=N)N[N+](=O)[O-]	inactive
Cc1ccc(-c2c(Cl)nc(C#N)n2S(=O)(=O)N(C)C)cc1	inactive
Clc1cc(C(Cl)(Cl)Cl)cnc1Cl	inactive
CCCC(Cn1cncn1)c1ccc(Cl)cc1Cl (stereo not drawn)	inactive
O=Cc1ccc(Cl)cc1Cl	inactive
CCCCc1c(C)nc(NCC)nc1OS(=O)(=O)N(C)C	inactive

SMILES	Potency
CCCCOC(=O)c1ccccc1C(=O)OCc1ccccc1	inactive
CC1C(=O)C[C@]2(C(C)C)C[C@H]12 (stereo partly drawn)	inactive
O=S(=O)(O)C(F)(F)C(F)(F)C(F)(F)C(F)(F)F	inactive
CCOC(=O)CBr	inactive
CCn1cc[n+](C)c1	inactive
[O-][Cl+]O	inactive
O=C(O)c1ccccc1C(=O)Nc1cccc2ccccc12	inactive
C/C(=C\c1ccccc1)[N+](=O)[O-]	inactive
O=C(O)C1(c2ccc3c(c2)OC[C@H](Cc2ccc(-c4ccccc4)cc2)[C@H]3O)CCCC1	inactive
CCCCCCCCOC(=O)c1ccc(C(=O)OCCCCCCCC)c(C(=O)OCCCCCCCC)c1	inactive
CN1C[C@H](CNC(=O)OCc2ccccc2)C[C@@H]2c3cccc4c3c(cn4C)C[C@H]21	inactive
C=COC(C)=O	inactive
Clc1cccc2ccccc12	inactive
O=S(=O)(Cl)c1ccccc1	inactive
CC(C)(CCl)C(=O)Cl	inactive
CO/N=C(/C(=O)OC)c1ccccc1COc1ccccc1C	inactive
O=Cc1ccc2c(c1)OCO2	inactive

Assay: qHTS assay to identify small molecule antagonists of the androgen receptor (AR) signaling pathway using the MDA cell line in the presence of 0.5 nM R1881 - cell viability counter screen (AID 1259242); note: nearly all actives have a fitted effect of over 45% in size
Details: MDA-kb2 viability, CellTiter-Fluor protease fluorescence, 16 h; series mostly up to 92.4 µM
Outline: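 Counter screen for cytotoxicity run in the same wells as the AR antagonist reporter screen: MDA-kb2 cells were treated 16 hr with test compounds and 0.5 nM R1881, then live-cell protease activity was measured by fluorescence.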

SMILES	Potency
c1cc2ccc3cccc4ccc(c1)c2c34	inactive
BrCC(Br)C1CCC(Br)C(Br)C1 (stereo not drawn)	inactive
Oc1ccc(Cl)c(Cl)c1Cl	inactive
CCOC(=O)[C@]1(c2ccccc2)Oc2ccccc2[C@@H]1N	inactive
CCCCN=C=O	inactive
[CH3][Sn]([CH3])([Cl])[Cl]	inactive
CCOP(=O)(OCC)Oc1ccc([N+](=O)[O-])cc1	inactive
CC(C)O.CC(C)O.OCCN(CCO)CCO.OCCN(CCO)CCO.[Ti]	inactive
COc1nn(C(=O)NS(=O)(=O)c2ccccc2OC(F)(F)F)c(=O)n1C	inactive
CCOS(C)(=O)=O	inactive
Nc1nc(N)nc(N)n1	inactive
CCCCN(N=O)C(=N)N[N+](=O)[O-]	inactive
CCCC(Cn1cncn1)c1ccc(Cl)cc1Cl (stereo not drawn)	inactive
O=Cc1ccc(Cl)cc1Cl	inactive
CCCCc1c(C)nc(NCC)nc1OS(=O)(=O)N(C)C	inactive
CCCCOC(=O)c1ccccc1C(=O)OCc1ccccc1	inactive
CC1C(=O)C[C@]2(C(C)C)C[C@H]12 (stereo partly drawn)	inactive
O=S(=O)(O)C(F)(F)C(F)(F)C(F)(F)C(F)(F)F	inactive
CCOC(=O)CBr	inactive
CCn1cc[n+](C)c1	inactive
[O-][Cl+]O	inactive
O=C(O)c1ccccc1C(=O)Nc1cccc2ccccc12	inactive
O=C(O)C1(c2ccc3c(c2)OC[C@H](Cc2ccc(-c4ccccc4)cc2)[C@H]3O)CCCC1	inactive
CCCCCCCCOC(=O)c1ccc(C(=O)OCCCCCCCC)c(C(=O)OCCCCCCCC)c1	inactive
C=COC(C)=O	inactive
Clc1cccc2ccccc12	inactive
O=S(=O)(Cl)c1ccccc1	inactive
CC(C)(CCl)C(=O)Cl	inactive
O=Cc1ccc2c(c1)OCO2	inactive
